2 compounds from PubChem BioAssay AID683 (University of Pittsburgh Molecular Library Screening Center, 2007) can be followed below.

The other results are listed elsewhere or left out. Activity calls are given as the source filed them. No stated cut-off is given here; in the data, active means EC50 below about 50 µM; inactive means the rest. Some results are limits rather than exact numbers.

The nature of the assay: redox cycling H2O2 generation, 1 mM DTT, dose response, artefact control, biochemical, 1.0 mM DTT, Cdc25B catalytic domain (AID 683). The conditions noted are these: cell-free redox cycling H2O2 generation.

Usually EC50 stands for the concentration at which the effect is half-maximal. As to `c1ccc(CSc2nnc(-c3ccco3)c(-c3ccco3)n2)cc1`, the EC50 was > 50 µM (inactive).

Turning to `COc1cccc2c(C)c(C(=O)O)[nH]c12`, the EC50 was > 50 µM (inactive).
